Data as given in PubChem BioAssay (NCATS).
Inconclusive results are not listed. Activity calls are given as the source filed them. Calls come from the whole dose curve; as a rule, active = well fitted cell-killing curve with a large enough effect; inconclusive = small, poorly fitted or top-dose-only effect; inactive = flat fitted curve, though single readings scatter.

Experiment: Cell Viability - LYMP2-016 (AID 984); note: nearly all actives have a fitted effect of over 55% in size
Details: LYMP2-016 lymphoblastoid cell viability, qHTS; series mostly up to 92.2 µM; activity change, negative = cytotoxicity: at the top concentration
Text: NIH Chemical Genomics Center [NCGC]
NIH Molecular Libraries Screening Centers Network [MLSCN]
National Institutes of Environmental Health Sciences [NIEHS]
National Toxicology Program [NTP]
We have developed a 1536-well cell-based assay for quantitative high throughput screening (qHTS) against a number of cell lines to determine in vitro cytotoxicity of small molecules. This particular assay uses a human lymphoblastoid cell line (LYMP2-016) purchased from Coriell Institute for Medical Research.
NCGC Assay Protocol Summary:
The CellTiter-Glo luminescent cell viability assay (Promega) is a homogeneous method to measure the number of viable cells in culture. The end point readout of this assay is based on quantitation of intracellular ATP, an indicator of metabolic activity, using the luciferase reaction. Luciferase catalyzes the oxidation of beetle Luciferin to oxyluciferin and light in the presence of ATP. The luminescent signal is proportional to amount of ATP present.
Using the CellTiter-Glo luminescent cell viability assay, the amount of cellular ATP was measured in the lymphoblastoid cell line with complete culture medium following compound treatment for 24 hours. The assay was performed in opaque white Kalypsys 1536-well plates. In the screen, tetraoctylammonium bromide was used as positive control. Library compounds were measured for their ability to cause acute toxicity in the cell line, as reflected by a decrease in intracellular ATP levels, in a concentration-dependent manner. […] AC50 values were determined from concentration-response data modeled with the standard Hill equation.
qHTS protocol for CellTiter Glo lymphoblastoid cellular assay
[Step] [Parameter] [Value] [Description]
1. Reagent; 5 uL; 2500 lymphoblastoid cells/well
2. Time; 5 hr; 37 C incubation
4. Controls; 23 nL; Tetraoctylammonium bromide 6.4pM to 92 uM
5. Time; 24 hr; 37 C incubation
6. Reagent; 5 uL; CellTiter Glo reagent
7. Time; 30 min; Room Temperature
8. Detection; Luminescence; Viewlux plate reader
Keywords: cell viability, cytotoxicity, lymphoblastoid cell line, luminescence, NTPHTS, NTPHTS_NCGC, NIEHS, DSSTox, MLSMR, MLSCN, NIH Roadmap, qHTS, NCGC
% is set by controls: 0 for no effect and ±100 for the full control effect.

SMILES	activity change, negative = cytotoxicity
COc1ccc(C(=O)c2ccccc2)c(O)c1	5.36% (inactive)
CCOc1ccc(NC(C)=O)cc1	-5.63% (inactive)
CCOc1ccccc1C(N)=O	-5.42% (inactive)
NC(=O)c1ccccc1O	-7.01% (inactive)
COc1ccc(C(Cl)=C(c2ccc(OC)cc2)c2ccc(OC)cc2)cc1	-24.1% (inactive)
NCCNc1cccc2ccccc12	-25% (inactive)
O=C(O)c1ccc(S(=O)(=O)N(Cl)Cl)cc1	-14.8% (inactive)
COc1cc([C@H]2Oc3cc([C@H]4Oc5cc(O)cc(O)c5C(=O)[C@@H]4O)ccc3O[C@@H]2CO)ccc1O	1.44% (inactive)
OC[C@H]1O[C@@H]2O[C@H]3[C@H](O)[C@@H](O)[C@@H](O[C@H]4[C@H](O)[C@@H](O)[C@@H](O[C@H]5[C@H](O)[C@@H](O)[C@@H](O[C@H]6[C@H](O)[C@@H](O)[C@@H](O[C@H]7[C@H](O)[C@@H](O)[C@@H](O[C@H]8[C@H](O)[C@@H](O)[C@@H](O[C@H]1[C@H](O)[C@H]2O)O[C@@H]8CO)O[C@@H]7CO)O[C@@H]6CO)O[C@@H]5CO)O[C@@H]4CO)O[C@@H]3CO	-1.36% (inactive)
CCCN(CCC)S(=O)(=O)c1ccc(C(=O)O)cc1	-4.8% (inactive)
C=C[C@H]1CN2CC[C@H]1C[C@@H]2[C@@H](O)c1ccnc2ccc(OC)cc12	-15.4% (inactive)
CCCCC(CC)COC(=O)c1ccc(N(C)C)cc1 (stereo not drawn)	-1.14% (inactive)
C/C=C/c1ccc(O)c(OC)c1	-1.06% (inactive)
